# High-throughput results (PubChem)
# Most compounds without a hit are left out; they make up all but 0.9% or so of the library.
# CDC25B CDK2 inh: human CDC25B-CDK2/CyclinA binding inhibition | P30305+P24941 | HTRF CDC25B-CDK2/CyclinA binding, anti-His/anti-Flag; stronger effect = higher value | z-score (concentration not given with the values) | actives 0.72% (n = 94,000) | AID 1259370; in the data active = z-score above about 3.2
# HIV TAR-Tat: HIV-1 TAR-Tat binding disruption. actives 0.6% (n = 100,000). z-score (no concentration beside the values). HIV-1 TAR RNA, Tat peptide displacement FRET; stronger effect = higher value; active = z-score of 3 or more in at least 2 runs
# Numbers stand for hits; . = inactive; / = no result shown.
SMILES,CDC25B CDK2 inh,HIV TAR-Tat
CCC(=O)Nc1ccc2nc3c(=O)[nH]c(=O)[nH]c3nc2c1,.,.
Clc1ccc(CNc2c(-c3ccc4c(c3)OCCO4)nc3ncccn23)cc1,/,.
CNC(=O)c1c(NC(=O)c2ccc3c(c2)OCCO3)sc2c1CCC(C)C2 (centres undefined),/,.
Cc1ccc(/C=c2/sc3n(c2=O)C(N)=C(C#N)C(c2ccc(C)o2)C=3C#N)o1 (centres undefined),6.59,/
O=C(NCCN1CCN(c2ccccc2)CC1)Nc1ccc(F)cc1F,.,7.7
CC(=O)Nc1nn2c(-c3ccco3)nnc2s1,.,.
ON(Cc1ccccc1)Cc1ccccc1,.,/
CCN1/C(=C/C2=CC(=O)CC(C)(C)C2)Sc2ccccc21,.,.
CC(C)COc1ccc2c(c1)c1c3n2CCNC3CCC1 (centres undefined),.,/
CC(c1ccccc1)N1CSC2=C(C#N)C(c3ccc(F)cc3)CC(=O)N2C1 (centres undefined),.,.
Cc1cc(OCc2noc(-c3cccnc3)n2)ccc1Cl,.,.
COc1cc2nc(Nc3ccc(C)c(Cl)c3)nc(N)c2cc1OC,.,.
Cc1c(NC(=O)NCCCN2CCOCC2)sc2nc3n(c(=O)c12)CCC(C)CC3 (centres undefined),10,.
NC(=O)CSc1nc2ccccc2c(=O)[nH]1,.,.
Clc1ccc(CNc2c(-c3ccccn3)nc3ncccn23)cc1,/,.
CC(C)Nc1cc(N2CCN(C(=O)c3ccco3)CC2)c2noc3c2c1C(=O)c1ccccc1-3,.,5.57
Cc1cc(=O)nc2c3ccccc3n(C(C)C(=O)NCCCN3CCN(C4CCCCC4)CC3)n12 (centres undefined),.,.
Cn1c(=O)c2c3nc4ccccc4cc3c(=O)n(C)c2n(C)c1=O,20.1,/
CCOC(=O)C1CCN(c2nnc(-n3c(C)ccc3C)s2)CC1,.,.
COc1ccc(C2CC(=O)N3CN(C4CCCC4)CSC3=C2C#N)cc1OC (centres undefined),5.89,.
O=c1cc(-c2ccc(O)c(O)c2)oc2cc(O)c([C@@H]3O[C@H](CO)[C@@H](O)[C@H](O)[C@H]3O)c(O)c12,/,26
COc1cccc(Nc2cc(N3CCN(C)CC3)c3noc4c3c2C(=O)c2ccccc2-4)c1,10.9,.
CN(C)c1ccc(C2Nc3cccc4cccc(c34)N2)cc1,.,.
O=C1CC(CSc2nccc(-c3cccnc3)n2)=NN1c1ccc(Cl)cc1,.,/
CCCn1c2ccccc2c2nnc(SC(CC)C(=O)Nc3cc(C)on3)nc21 (centres undefined),17,.
SMILES,CDC25B CDK2 inh,HIV TAR-Tat
CCN1CCCC1CNC(=O)c1nn(C)c2c1CSc1ccccc1-2 (centres undefined),.,.
COc1ccc(CN2CSC3=C(C#N)C(c4ccc(OC)cc4)CC(=O)N3C2)cc1 (centres undefined),6.34,.
COC(=O)Cc1nc(-c2cccs2)no1,.,.
CCCCN(C)CCNS(=O)(=O)c1cc(Br)cc2c1N(C(=O)CC)CC2,.,/
Cc1nn(C(C)C(=O)NCCCN2CCc3ccccc3C2)c(=O)c2c1sc1ccccc12 (centres undefined),.,.
CCOC(=O)c1c(C)[nH]c(C)c1S(=O)(=O)NCC(=O)NCc1ccc(C)o1,/,.
Cc1ccc(C2CC(=O)N3CN(Cc4cccnc4)CSC3=C2C#N)cc1 (centres undefined),5.2,.
CCOC(=O)c1sc(NC(=O)C(CC)Sc2nnc3c4ccccc4n(CC)c3n2)nc1C (centres undefined),.,.
COCCN1C(=O)c2oc3ccc(F)cc3c(=O)c2C1c1ccc(O)c(OC)c1 (centres undefined),.,.
CCOC(=O)c1c(C)csc1NC(=O)/C(C#N)=C/c1ccc(C#N)cc1,.,/
Nc1c(C(=O)Nc2ccc(F)cc2)sc2nc(-c3ccncc3)ccc12,.,10.5
CSc1cccc(NS(=O)(=O)c2ccc(CCN3C(=O)c4cccnc4C3=O)cc2)c1,/,.
COc1cccc(C2CC(=O)N3CN(Cc4ccccc4)CSC3=C2C#N)c1OC (centres undefined),5.5,.
CCCC1=NN(c2ccc(Cl)cc2)C(=O)C1,6.2,.
Cc1cc(NCc2ccc3c(c2)OCO3)n2nc(-c3ccco3)nc2n1,/,.
COc1ccc2cc(S(=O)(=O)c3ccc(C(C)(C)C)cc3)c(=O)oc2c1,.,/
COc1cc(OC)cc(C(=O)Nc2sc3c(c2C(N)=O)CCCC3)c1,.,/
Cc1ccc(C2NC(=O)c3n[nH]c(-c4ccco4)c32)cc1 (centres undefined),.,.
Cc1cc(NS(=O)(=O)c2ccc3c(c2)CC(=O)N3)ccc1Br,.,.
O=C(CSc1nc2ncccc2[nH]1)N1CCc2ccccc2C1,14.8,.
O=S1(=O)C[C@H](N2CCN(Cc3ccccc3)CC2)[C@@H](S(=O)(=O)c2ccccc2)C1,.,.
Cc1onc(-c2ccccc2)c1NC(=O)Nc1ccccc1N1CCOCC1,.,/
O=C(NC(NC(=S)Nc1cccc2ccccc12)C(Cl)(Cl)Cl)c1ccccc1F (centres undefined),5.27,/
FC(F)(F)C(=C(N=C(Cl)SOCc1ccccc1)C(F)(F)C(F)(F)F)C(F)(F)F,.,/
Cc1c(CCOC(=O)C2C3CC4CC(C3)CC2C4)sc[n+]1CC(=O)c1ccc(Br)cc1 (centres undefined),9.08,/
SMILES,CDC25B CDK2 inh,HIV TAR-Tat
O=C(O)c1ccc2c(c1)[C@@H]1C=CC[C@@H]1[C@H](c1cccc(C(F)(F)F)c1)N2,.,/
CC(C)Nc1cc(N2CCOCC2)c2noc3c2c1C(=O)c1ccccc1-3,.,6.2
CCC(C(=O)NCc1cccs1)n1nc(C)c2sc3ccccc3c2c1=O (centres undefined),.,4.03
O=C(O)c1ccc2c(c1)[C@@H]1C=CC[C@@H]1[C@H](c1cccc(Cl)c1)N2,.,/
Cc1nn(C)c(C)c1CNC(=O)C1=Cc2cc(Br)ccc2OC1,/,.
Cc1ccc(-c2[nH]nc3nc(-c4ccc(O)c(O)c4)cc(C(=O)O)c23)cc1,.,20.1
Cc1cc(=O)oc2cc(O)cc(O)c12,/,.
COc1ccc(Cn2c(SCc3cc(=O)n4cc(Cl)ccc4n3)nc3ncccc3c2=O)cc1,.,.
O=C1c2ccccc2-c2onc3c(N4CCOCC4)cc(N4CCOCC4)c1c23,.,.
Cc1ccc(C(=O)c2cnc3cc4c(cc3c2N2CCC(C(N)=O)CC2)OCO4)cc1C,.,17.4
Cc1ccsc1CCN1CSC2=C(C#N)C(c3ccc(Cl)cc3)CC(=O)N2C1 (centres undefined),3.23,.
O=C(Cc1ccccc1)Nc1nnc2n1CCCS2,/,.
Cn1cnc2cc(NCc3ccco3)ccc21,17,.
CCC(C(=O)Nc1cccc(F)c1)n1nc(C)c2sc3ccccc3c2c1=O (centres undefined),.,.
CCCC(=O)N1c2ccccc2C(=C2SC(C(=O)OC)=C(C(=O)OC)S2)C(=S)C1(C)C,.,.
O=C(CSc1nc2c(c(=O)[nH]1)CCCC2)Nc1ccccc1F,.,14.6
CSC1=N/C(=C\c2ccc([N+](=O)[O-])cc2)C(=O)N1CCOc1cccc(Cl)c1,.,/
C[C@@H]1C[C@H]2O[C@@H]2/C=C\C=C\C(=O)Cc2c(Cl)c(O)cc(O)c2C(=O)O1,/,4.98
CCOC(=O)C(=O)CC(=O)c1ccc2c(c1)OCCO2,.,.
COc1ccccc1Cn1cc2c(-c3ccc(F)cc3)nnc-2c2cc3c(cc21)OCO3,.,.
